Bioassay records (PubChem BioAssay)
Rows were chosen to be rich in hits. Some 2.9% of all compounds tested hit in one or more screens of this group.
EBV LMP1 NFkB: Epstein-Barr LMP1 NF-kappaB reporter inhibition | LMP1-induced NF-kappaB luciferase reporter cells, luminescence | inhibition, % at 12.5 µM | 350,000 tested, 0.69% active | AID 504558; in the data active means inhibition above about 41%
Shn3 inh set2: reduces Shn3 3'UTR luciferase signal in osteoblasts; inhibition, % at 12.5 µM; 360,000 tested, 0.52% active; Clone20 osteoblast Shn3 3'UTR firefly luciferase, 24 h;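 active means mean inhibition of at least 75% with every replicate also reaching 75%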
HIF-2a inh: inhibitors of HIF-2a | 786-0 RCC cells HIF-2a reporter, luciferase luminescence, overnight | inhibition, % at 18.8 µM | 360,000 tested, 0.72% active;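 active means inhibition of the luminescence signal of 40% or more relative to plate controls, in a single-dose primary screen at 18.75 µM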
CF NFkB inh: blocks PAF-induced NF-kB reporter in cystic fibrosis cells; AID 588850; 360,000 tested, 0.86% active; KKLEB NF-kB-GFP reporter, GFP fluorescence overnight; inhibition, % at 5 µM;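 active means at least 50% inhibition at 5 µM, scaled per plate between neutral and stimulator controls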;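 further: PAF is a Pseudomonas aeruginosa culture filtrate used as stimulus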
Peg3 promoter: inhibitors of Peg3 promoter. HeLa PEG-Prom luciferase reporter, luminescence, overnight. inhibition, % at 20 µM. 360,000 tested, 1.7% active. AID 588405;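 active means inhibition of at least 50% at 20 µM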
KKLEB tox: counter-screen for CF NF-kB inhibitors: cytotoxicity; 360,000 tested, 0.36% active; AID 602141; activity change (cytotoxicity), % at 5 µM; KKLEB CF airway cells viability, ATPlite luminescence, overnight; hits give low values; cells stimulated with P. aeruginosa culture filtrate;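 active means corrected activity change at or below -50% at 5 µM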
A number is an active result.

Screening O=C(Nc1cc(S(=O)(=O)N2CCCCC2)ccc1Cl)C1=NN(c2ccccc2)C(=O)CC1 returned EBV LMP1 NFkB inactive, Shn3 inh set2 inactive, HIF-2a inh inactive, CF NFkB inh inactive, Peg3 promoter inactive and KKLEB tox inactive.
For COc1ccccc1/C=C/C1(C(=O)NC2CCCC2)CC(=O)N1c1ccc(F)cc1 (centres undefined) the results were EBV LMP1 NFkB inactive, Shn3 inh set2 inactive, HIF-2a inh inactive, CF NFkB inh 80, Peg3 promoter inactive and KKLEB tox -77.
For O=C(N/N=C/c1cc(Cl)ccc1O)c1ccc(Br)cc1 the results were EBV LMP1 NFkB inactive, Shn3 inh set2 inactive, HIF-2a inh inactive, CF NFkB inh 57, Peg3 promoter inactive and KKLEB tox inactive.
`CCCCN(C=O)c1c(CC)nc2ccc(C(=O)NCCc3c[nH]c4ccccc34)cn12` gave Shn3 inh set2 inactive, HIF-2a inh inactive, CF NFkB inh inactive, Peg3 promoter inactive and KKLEB tox inactive.
`COc1ccc(-c2oc3c4c2C(=O)OCCOC4CCC3)cc1` (centres undefined) gave HIF-2a inh inactive.
`CC1CCN(c2nc3ccc(C(=O)NCCCN4CCCCC4)cc3s2)CC1` gave EBV LMP1 NFkB inactive, Shn3 inh set2 inactive, HIF-2a inh inactive, CF NFkB inh inactive, Peg3 promoter inactive and KKLEB tox inactive.
Screening Cc1ccc(Nc2nnc(SCC(=O)NC3CC3)s2)cc1 returned EBV LMP1 NFkB inactive, Shn3 inh set2 inactive, HIF-2a inh inactive, CF NFkB inh inactive, Peg3 promoter inactive and KKLEB tox inactive.
Cc1cc[n+](CC[n+]2ccc(C)cc2)cc1 was read as EBV LMP1 NFkB inactive, Shn3 inh set2 inactive, HIF-2a inh inactive, CF NFkB inh inactive, Peg3 promoter inactive and KKLEB tox inactive.
`Cn1cnnc1SCC(=O)n1c2ccccc2c2ccccc21` gave EBV LMP1 NFkB 46, Shn3 inh set2 inactive, HIF-2a inh inactive, CF NFkB inh inactive, Peg3 promoter inactive and KKLEB tox inactive.
`Cc1ccc(S(=O)(=O)NC(=O)C2(C)CCN2C(=O)C2(c3ccc(Cl)cc3)CCC2)nc1` (centres undefined) gave Shn3 inh set2 inactive, HIF-2a inh inactive, CF NFkB inh inactive, Peg3 promoter inactive and KKLEB tox inactive.
Screening OC(CNCCC(c1ccccc1)c1ccccc1)COc1ccccc1 (centres undefined) returned EBV LMP1 NFkB inactive, Shn3 inh set2 inactive, HIF-2a inh inactive, CF NFkB inh inactive, Peg3 promoter 59.6 and KKLEB tox inactive.
COc1cc(/C=C(\C#N)c2nc3ccccc3[nH]2)cc(Br)c1OCc1ccccc1 was read as EBV LMP1 NFkB inactive, Shn3 inh set2 inactive, HIF-2a inh inactive, CF NFkB inh inactive, Peg3 promoter 53 and KKLEB tox inactive.
Screening CCc1ccc2nc(N(CCCN(C)C)C(=O)c3ccc(C(=O)c4ccccc4)cc3)sc2c1 returned EBV LMP1 NFkB inactive, Shn3 inh set2 inactive, HIF-2a inh inactive, CF NFkB inh inactive, Peg3 promoter 102 and KKLEB tox inactive.
For COc1cccc2sc(N(CCCN(C)C)C(=O)c3ccc(S(=O)(=O)N4CCc5ccccc5C4)cc3)nc12 the results were Shn3 inh set2 inactive, HIF-2a inh inactive, CF NFkB inh inactive, Peg3 promoter 85 and KKLEB tox inactive.
CCN(CC)CCNc1ccc(CO)c2sc3ccccc3c(=O)c12 was read as EBV LMP1 NFkB inactive, Shn3 inh set2 inactive, HIF-2a inh 43, CF NFkB inh inactive, Peg3 promoter 58 and KKLEB tox inactive.
Cc1ccc2ccc(C(Nc3ccccn3)c3ccccc3)c(O)c2n1 (centres undefined) was read as EBV LMP1 NFkB inactive, Shn3 inh set2 inactive, HIF-2a inh inactive, CF NFkB inh inactive, Peg3 promoter inactive and KKLEB tox inactive.
Screening COc1ccccc1P(=O)(Cc1ccccc1[N+](=O)[O-])c1ccccc1 (centres undefined) returned EBV LMP1 NFkB inactive, Shn3 inh set2 inactive, HIF-2a inh inactive, CF NFkB inh inactive, Peg3 promoter inactive and KKLEB tox inactive.
Screening Cc1ccc(C(=O)NNC(=O)c2ccccc2O)cc1S(=O)(=O)N1CCCCC1 returned EBV LMP1 NFkB inactive, Shn3 inh set2 inactive, HIF-2a inh inactive, CF NFkB inh inactive, Peg3 promoter inactive and KKLEB tox inactive.
For CC(C)c1cccc(-c2csc(C(O)c3ccco3)n2)c1 (centres undefined) the results were Shn3 inh set2 inactive, HIF-2a inh inactive, CF NFkB inh inactive, Peg3 promoter inactive and KKLEB tox inactive.
Screening COC(=O)c1cn(C(=O)OC)c2ccccc12 returned EBV LMP1 NFkB inactive, Shn3 inh set2 inactive, HIF-2a inh inactive, CF NFkB inh inactive, Peg3 promoter inactive and KKLEB tox inactive.
COCCNC(=S)N1CCC(NC(=O)Nc2ccc(C)cc2)CC1 was read as EBV LMP1 NFkB inactive, Shn3 inh set2 inactive, HIF-2a inh inactive, CF NFkB inh inactive, Peg3 promoter inactive and KKLEB tox inactive.
O=C(C1CC(=O)N(c2ccc3c(c2)OCCO3)C1)N1CCN(S(=O)(=O)c2ccc(F)cc2)CC1 (centres undefined) was read as EBV LMP1 NFkB 53, Shn3 inh set2 inactive, HIF-2a inh inactive, CF NFkB inh inactive, Peg3 promoter inactive and KKLEB tox inactive.
For COc1ccc(CC(=O)N(Cc2ccccc2)c2cccc(C)c2)cc1OC the results were EBV LMP1 NFkB inactive, Shn3 inh set2 inactive, HIF-2a inh inactive, CF NFkB inh inactive, Peg3 promoter inactive and KKLEB tox inactive.
O=C(c1ccccc1)C(CN1CCCCC1)c1ccccc1 (centres undefined) was read as EBV LMP1 NFkB 54.8, Shn3 inh set2 inconclusive, HIF-2a inh inactive, CF NFkB inh 84.9, Peg3 promoter 103.5 and KKLEB tox -62.9.
`CCCCCCCCCCCCCCCC[n+]1cccc2ccccc21` gave EBV LMP1 NFkB inactive, Shn3 inh set2 92.0, HIF-2a inh 93.8, CF NFkB inh 65.6, Peg3 promoter 104.1 and KKLEB tox -67.8.
For Cc1ccc(N(CC(=O)NCc2ccc(F)cc2)S(=O)(=O)c2cccs2)cc1 the results were EBV LMP1 NFkB inactive, Shn3 inh set2 inactive, HIF-2a inh inactive, CF NFkB inh inactive, Peg3 promoter inactive and KKLEB tox inactive.
Screening Cc1nc(NC(=O)c2ccc(-c3cc4ccccc4oc3=O)cc2)ccc1Br returned EBV LMP1 NFkB inactive, Shn3 inh set2 inactive, HIF-2a inh inactive, CF NFkB inh inactive, Peg3 promoter 82 and KKLEB tox inactive.
Screening COC(=O)CCC(=O)OC1(C)C(=O)C=C2C=C(C3CC3)N(CC3CC3)C=C2C1=O (centres undefined) returned EBV LMP1 NFkB 50.2, Shn3 inh set2 inactive, HIF-2a inh inactive, CF NFkB inh inactive, Peg3 promoter inactive and KKLEB tox inactive.
`CCOc1ccccc1NC(=S)N1CCN(c2nc(-c3ccc(F)cc3)cs2)CC1` gave EBV LMP1 NFkB inactive, Shn3 inh set2 inactive, HIF-2a inh inactive, CF NFkB inh inactive, Peg3 promoter inactive and KKLEB tox inactive.
